Screens deposited in PubChem BioAssay by several laboratories.
Hits are enriched below; roughly 1.8% of the tested compounds scored in any of these assays.
MIN6 prolif – inducers of beta-cell replication in MIN6 cells | MIN6 cells proliferation, ATPlite luminescence, 48 h; cells starved in 0.2% serum; 100% = growth in 10% serum | proliferation, % at 10 µM | actives 0.29% (n = 330,000);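 active = compounds whose signal lies at least 3.5 SD above the mean of all wells on their plate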
APOBEC3G inh – inhibitors of human APOBEC3G DNA deaminase; Q9HC16; inhibition, % at 20 µM; AID 493012; recombinant A3G, ssDNA deamination FAM/TAMRA fluorescence; actives 0.28% (n = 330,000);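 active = inhibition of at least 40% at 20 µM, with no more than 30% in the related APOBEC3A deaminase screen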
A3A deaminase – human APOBEC3A DNA deaminase inhibition; P31941; recombinant A3A, FAM/TAMRA ssDNA deamination fluorescence; inhibition, % at 20 µM; actives 0.41% (n = 330,000);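 active = at least 40% inhibition at 20 µM here, with at most 30% in a related deaminase screen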
NRP1-CendR mod – NRP-1/CendR interaction modulation; actives 0.85% (n = 360,000); AID 602438; FAM-RPARPAR peptide binding to NRP-1, fluorescence polarization; inhibition, % at 25 µM;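 active = inhibition or corrected inhibition above about 18%, plus a signal ratio from 0.5 to 1.5, limit read from the data, passing the limit was not always enough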
VLA-4 inh – inhibition in a human VLA-4 binding assay; P13612; VLA-4 expressing cells, ligand binding flow cytometry; inhibition, % (about 7 µM as worked out from the volumes in the protocol); actives 0.2% (n = 330,000); AID 2557; in the data active = inhibition above about 50%
Target sequence (P13612 whole entry, looked up): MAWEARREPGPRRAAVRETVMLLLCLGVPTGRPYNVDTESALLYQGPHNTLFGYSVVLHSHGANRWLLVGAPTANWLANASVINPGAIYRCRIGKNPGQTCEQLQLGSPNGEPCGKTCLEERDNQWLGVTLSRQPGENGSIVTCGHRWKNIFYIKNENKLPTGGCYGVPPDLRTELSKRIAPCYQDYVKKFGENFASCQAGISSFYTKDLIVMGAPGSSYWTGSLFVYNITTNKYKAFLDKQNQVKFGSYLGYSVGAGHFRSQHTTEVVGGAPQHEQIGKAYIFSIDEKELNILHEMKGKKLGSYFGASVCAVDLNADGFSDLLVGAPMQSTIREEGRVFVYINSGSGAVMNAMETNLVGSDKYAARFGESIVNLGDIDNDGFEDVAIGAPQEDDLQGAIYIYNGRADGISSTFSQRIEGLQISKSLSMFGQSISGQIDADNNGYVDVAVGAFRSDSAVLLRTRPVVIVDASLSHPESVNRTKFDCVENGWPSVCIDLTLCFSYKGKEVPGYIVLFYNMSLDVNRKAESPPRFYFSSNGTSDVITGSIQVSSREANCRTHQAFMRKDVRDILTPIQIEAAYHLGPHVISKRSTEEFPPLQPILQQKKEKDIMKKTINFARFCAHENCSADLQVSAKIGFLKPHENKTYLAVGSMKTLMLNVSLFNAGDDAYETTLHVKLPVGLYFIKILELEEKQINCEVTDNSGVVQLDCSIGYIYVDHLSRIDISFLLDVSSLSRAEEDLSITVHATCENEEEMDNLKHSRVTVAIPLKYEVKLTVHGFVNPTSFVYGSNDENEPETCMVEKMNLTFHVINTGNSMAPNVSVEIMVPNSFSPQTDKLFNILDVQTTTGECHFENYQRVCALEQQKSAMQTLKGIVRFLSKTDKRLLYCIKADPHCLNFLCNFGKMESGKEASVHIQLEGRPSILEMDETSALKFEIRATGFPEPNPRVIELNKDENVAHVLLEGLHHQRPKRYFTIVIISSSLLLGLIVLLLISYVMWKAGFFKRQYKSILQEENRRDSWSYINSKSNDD
Large screens that a line does not name were inactive.

NC(=O)C1=C[C@H](c2ccc(Br)cc2)C[C@H](OCc2ccc(CO)cc2)O1	NRP1-CendR mod 26
COc1cccc(CNC(=O)CCC2CCCN(C(=O)C3=CC(=O)CC(C)(C)O3)C2)c1 (centres undefined)	NRP1-CendR mod 37.6
CC1(N=Cc2cc(Cl)ccc2O)COP(=O)(NC2CCCC2)OC1 (centres undefined)	none (no result: MIN6 prolif, APOBEC3G inh, A3A deaminase, VLA-4 inh)
CC(C)(C)NC(=O)NC(=O)CSc1cccc(C(F)(F)F)c1	none
CC(C)C1=C2CCCCC2NC(=O)N1 (centres undefined)	NRP1-CendR mod 28
Cc1cnc(C=NNC(N)=S)c2cccc(N)c12	NRP1-CendR mod 26 (no result: MIN6 prolif, APOBEC3G inh, A3A deaminase, VLA-4 inh)
Cc1ccc(NC(=O)c2ccc([N+](=O)[O-])cc2)cc1S(=O)(=O)N(C)C	none
CCOC(=O)C1=C(COC(=O)CCNS(=O)(=O)c2ccc(NC(C)=O)cc2)NC(=O)NC1C (centres undefined)	none
CO/N=C/CC(=O)c1cnc(-c2ccc(Cl)cc2)s1	NRP1-CendR mod 25.7
CCOC(=O)C1(Cc2cccc(F)c2)CCN(Cc2ccon2)CC1	NRP1-CendR mod 30
Cc1ccc(S(=O)C(c2ccccc2)c2ccccc2)cc1 (centres undefined)	NRP1-CendR mod 20 (no result: MIN6 prolif, APOBEC3G inh, A3A deaminase, VLA-4 inh)
Cn1cccc1C1Nc2ccccc2NC2=C1C(=O)CC(C)(C)C2 (centres undefined)	NRP1-CendR mod 22
COC(=O)C1=C(C)NC(C)=C(C(=O)OC)C1c1ccc(-c2cccc([N+](=O)[O-])c2)o1	none
CC(=O)N[C@@H](Cc1c[nH]c2ccccc12)C(=O)NC1CCCc2ccccc21 (some centres undefined)	none
CCc1ccc(-c2cc3c(=O)n(CC(=O)NCCCN4CCN(CC)CC4)nc(C)n3n2)cc1	NRP1-CendR mod 24
CCOC(=O)C(C)Sc1nc2ccccc2c(=O)n1CC (centres undefined)	NRP1-CendR mod 42
CSc1nsc(SCC(=O)N2CCc3ccccc32)n1	NRP1-CendR mod 19
O=C(OCCSCCOC(=O)C1CC=CCC1)C1CC=CCC1 (centres undefined)	none (no result: MIN6 prolif, APOBEC3G inh, A3A deaminase, VLA-4 inh)
CC1CCC/C(=N\NC(=O)c2ccncc2)C1 (centres undefined)	NRP1-CendR mod 30
CCOC(=O)CCC(=O)Nc1ccc(S(=O)(=O)Nc2cc(OC)nc(OC)n2)cc1	none
O=C(Cn1c(=O)c2c(ncn2C2CCCC2)n(Cc2ccccc2)c1=O)N1CCc2ccccc21	NRP1-CendR mod 29
CSc1ncccc1C(=O)OCC(=O)Nc1ccc(C)c(S(=O)(=O)N2CCOCC2)c1	NRP1-CendR mod 20
Cc1cc(N=O)c(C)cc1O	none (no result: MIN6 prolif, APOBEC3G inh, A3A deaminase, VLA-4 inh)
CCC(C)NC(=O)c1cnn2c1NC(c1cccs1)CC2C(F)(F)F (centres undefined)	NRP1-CendR mod 21.6
CCOc1ccccc1OCCCC(=O)ON=C(N)c1ccccc1	none
Cc1nc(S/C(=C/c2ccc(-c3ccc(Cl)cc3)o2)C(=O)O)n[nH]1	NRP1-CendR mod 36
O=c1[nH]c(=O)n(C2OC(CO)C(O)C2O)c2c1CCCC2 (centres undefined)	NRP1-CendR mod 22.9 (no result: MIN6 prolif, APOBEC3G inh, A3A deaminase, VLA-4 inh)
COc1ccc(Cn2c3ccc(OC)cc3c3nc4ccccc4nc32)cc1	NRP1-CendR mod 49
CCOC(=O)c1cc(-c2ccccc2)sc1NC(=S)Nc1cccc(C)n1	NRP1-CendR mod 43
CC(C)(C)c1ccc(S(=O)(=O)N2CCN(c3ncccn3)CC2)cc1	NRP1-CendR mod 26.9
COC(=O)c1ccn(CSc2cc(Cl)ccc2Cl)n1	none
O=C(/C=C/C=C/c1ccc2c(c1)OCO2)N1CCCCC1	none
NC1=C(Br)C(=O)c2ncccc2C1=O	NRP1-CendR mod 27.7 (no result: MIN6 prolif, APOBEC3G inh, A3A deaminase, VLA-4 inh)
CC(C)c1cc(C(=O)N2CCCC(Nc3ccc(F)cc3)C2)n[nH]1 (centres undefined)	none
COc1ccc(S(=O)(=O)N(C)Cc2ccc3c(c2)OCCO3)cc1	none
O=S(=O)(N1CCOCC1)N1CCOCC1	none
CCOc1ccc(C(=O)NC2CCN(C(=S)NCc3ccco3)CC2)cc1	NRP1-CendR mod 26
CCOC(=O)c1cc2c(=O)n3ccccc3nc2n(CC2CCCO2)c1=NC(=O)/C=C/c1ccccc1 (centres undefined)	NRP1-CendR mod 29
Cc1cc(C(=O)c2ccccc2)cc(C)c1O	none (no result: MIN6 prolif, APOBEC3G inh, A3A deaminase, VLA-4 inh)
Cn1c2ccccc2c2c(C(=O)N3CCN(C(=O)c4ccco4)CC3)cn(C3CCCCC3)c(=O)c21	none
Cc1ccc(S(=O)(=O)NCCNC(=O)N2CCOCC2)cc1	none
COc1ccc(CCNC(=O)C(C)n2nc(C)n3c(cc4occc43)c2=O)cc1OC (centres undefined)	none
COc1ccc2c(c1)CCC1C2CCC2(C)C(O)C(=O)CC12 (centres undefined)	none (no result: MIN6 prolif, APOBEC3G inh, A3A deaminase, VLA-4 inh)
Cc1ccc2c(c1)c(=O)c1c3n2CCN(C(=O)CCl)C3CC1 (centres undefined)	NRP1-CendR mod 26
